Source: PubChem
PLK1 PBD inh: blocks phosphopeptide binding to human PLK1 polo-box domain | hit rate 2.8% among 360,000 | AID 720504 | Plk1 PBD binding of FITC phosphopeptide, fluorescence polarization | P53350 | Potency, µM, for inactives: max response, negative = inhibition, most hits filed as inhibitors; further: potency means the concentration at half of the fitted maximal effect; series mostly up to about 57 µM; on the % scale 0 is the no-effect control and ±100 the full control effect; nearly all actives have a fitted effect of over 65% in size
JMJD2A Tudor inh: JMJD2A Tudor domain (human) inhibition | O75164 | Potency, µM (top dose mostly 114 µM), for inactives: top-dose activity change, negative = inhibition, hits mostly inhibitors | AlphaScreen JMJD2A-Tudor / H3K4me3 peptide binding | hit rate 4.4% among 390,000; further: potency means the concentration at half of the fitted maximal effect; on the % scale 0 is the no-effect control and ±100 the full control effect; nearly all actives have a fitted effect of over 50% in size
BAZ2B block: BAZ2B (human) inhibition | hit rate 4.4% among 360,000 | AlphaScreen BAZ2B-H3K14Ac peptide displacement | Q9UIF8 | Potency, µM (top dose mostly 114 µM), without a hit: top-dose activity change, negative = inhibition, most hits filed as inhibitors; further: potency means the concentration at half of the fitted maximal effect; on the % scale 0 is the no-effect control and ±100 the full control effect; nearly all actives have a fitted effect of over 60% in size
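AlphaScreen displacement: compounds (up to 110uM) incubated 30 min at room temperature with a preformed 50 nM BAZ2B/50 nM biotinylated H3K14Ac peptide complex in PBS pH 7.4 with Tween-20. Donor and acceptor beads at 10 ug/mL final added, 20 min light-protected before reading.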
PI5P4K alpha inh: inhibitors of human PI5P4K alpha | AID 652105 | hit rate 1.2% among 330,000 | PI5P4Kalpha enzyme, ADP-Glo luminescence, 60 min; hits give low values | max response, %; active means max response of -50% or lower; inconclusive means between -30% and -50%; inactive means -30% or higher; further: value at the top dose of about 77 µM; on the % scale 0 is the no-effect control and ±100 the full control effect
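qHTS, 1536-well: enzyme/substrate mix, compound by pin tool, 5 microM ATP final; RT 60 min; ADP-Glo reagents 1 (45 min) then 2 (30 min); luminescence.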
HP1b chromo inh: blocks HP1-beta chromodomain binding to methylated histone tails. AlphaScreen HP1-beta / biotin-H3K9me3 peptide binding. Potency, µM (series often up to 114 µM), for inactives: at the top dose activity change, negative = inhibition, usual class: inhibitors. hit rate 0.56% among 390,000; further: potency means the concentration at half of the fitted maximal effect; nearly all actives have a fitted effect of over 70% in size
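Compound inhibition of the preformed complex between 50 nM HP1-beta and 50 nM biotinylated H3K9me3 peptide was read by AlphaScreen. Buffer was PBS pH 7.4 with 0.01% Tween-20. Incubations ran 30 min at room temperature, with 10 ug/mL donor/acceptor beads.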
GCN5L2 inh: GCN5L2 (KAT2A) acetyltransferase inhibition; Q92830; GCN5L2 HAT assay, ThioGlo1 CoA-SH fluorescence; Potency, µM (titrated, usually from 58.9 µM), for the others: top-dose activity change, negative = inhibition, hits mostly inhibitors; hit rate 0.21% among 390,000; AID 504327; further: potency means the concentration at half of the fitted maximal effect; on the % scale 0 is the no-effect control and ±100 the full control effect
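Free CoA generated was detected with ThioGlo1 (50uM) fluorescence at Ex340nm/Em540nm, read immediately and after 20 min at room temperature. Enzyme, 20 nM in HEPES pH 7.5 buffer, saw compounds 15 min before adding 75uM H3(1-25) peptide and 70uM acetyl-CoA.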
The depositor's hits bear a star; ? = inconclusive; . = no result shown; [ ] = remark or other dose. A selection: hits, their analogues and other compounds. The true share with any hit is near 7%. Unless noted, the call rests on the fitted dose curve; in most records, active means well fitted curve in the direction sought with a large enough effect; inconclusive means small, poorly fitted or top-dose-only effect, or another doubt; inactive means no such curve, though single readings can be large; an effect the other way counts as inactive or inconclusive.

SMILES | PLK1 PBD inh | JMJD2A Tudor inh | BAZ2B block | PI5P4K alpha inh | HP1b chromo inh | GCN5L2 inh
COc1ccc(-n2c(=O)c3ccc(C(=O)NCc4ccc(C)cc4)cc3n(CC(=O)Nc3ccc(F)cc3)c2=O)cc1 | . | 0.7% | . | . | 25.6% | -4.5%
Cc1ccc(N2CCN(C(=S)c3ccc(-c4cccc([N+](=O)[O-])c4)o3)CC2)cc1 | 29.9µM* | ? | ? | -10.0 | ? | 9.3%
COc1cc2c(cc1OC)-c1n[nH]c(=S)n1C(C)(C)C2 | ? | 39.8µM* | -2.7% | -24.9 | 41.0% | -2.7%
CC1(C(=O)NS(=O)(=O)c2ccccc2Cl)CCN1C(=O)Cc1ccc(Cl)cc1Cl (centres undefined) | -2.8% | . | . | 3.4 | . | .
Cn1c(SCC(=O)O)nc2sc3c(c2c1=O)CCC3 | -11.6% | -22.3% | -4.7% | -1.1 | 26.2% | -15.9%
CC(=O)c1ccc(N2CCN(CC(O)COC(c3ccccc3)c3ccccc3C)CC2)cc1 (centres undefined) | -16.6% | 4.47µM* | 25.1µM* | 14.9 | 44.7µM* | -14.1%
CCOc1cc(C(=O)NCCc2sc(-c3ccc(F)cc3)nc2C)cc(OCC)c1OCC | . | -22.7% | -9.4% | . | 4.7%[57 µM] | -3.0%
O=[N+]([O-])c1cccc(/C=N/Nc2nc(NCc3ccccc3)nc(N3CCOCC3)n2)c1O | -9.5% | 20µM* | -23.6% | ? | -6.6% | 3.8%
CC1Cc2cc(/C=C3/SC(=S)NC3=O)ccc2O1 (centres undefined) | ? | ? | -36.1% | -94.5* | -11.2% | -19.9%
CN(c1ccc(OCC(=O)OCC(=O)Nc2ccccc2)cc1)S(=O)(=O)c1cccs1 | -10.5% | -24.7% | -1.0% | -10.9 | 22.2% | 10µM*
O=C(Nc1nnc(-c2ccco2)o1)c1ccc(S(=O)(=O)N2CCCC2)cc1 | -0.4% | -8.4% | . | -4.6 | 48.2% | -7.6%
COc1ccc(/C=N/n2cnc3c(sc(=S)n3-c3ccccc3)c2=O)cc1 | -17.8% | -12.9% | 8.3% | 0.9 | 61.7% | -1.7%
CCn1c(SCC(=O)OC)nc2sc3c(c2c1=O)CC(C)(C)OC3 | -10.9% | -5.6% | -5.6% | 0.9 | 10.2% | -1.3%
COc1ccc(C(=O)c2ccccc2Cl)cc1 | -1.9% | 49.0% | 27.9% | -4.3 | 90.6% | -9.5%
COc1cccc(CN2CC(C(=O)NCC3CCOCC3)CCC2=O)c1 (centres undefined) | -7.4% | -4.9% | 2.3% | -5.6 | 36.3% | -2.8%
Cc1ccc(C)c(N(C(=O)CCC(=O)Nc2cc(C)on2)C(C(=O)NC2CCCC2)c2ccco2)c1 (centres undefined) | 3.77µM* | -16.8%[11.4 µM] | 4.4% | -28.1 | -8.3% | -2.7%
Cc1nnc(N/N=C/c2ccccc2F)n1N | 2.7% | -3.2% | -15.5% | 2.3 | 37.7% | -1.8%
Cc1ccc(S(=O)(=O)CCc2nnc(NC(=O)c3ccccn3)s2)cc1 | -5.2% | 11.2µM* | 3.16µM* | -2.9 | 47.5% | 8.7%
COc1ccccc1CN1CCN(C(=O)c2ccco2)CC1 | -4.5% | 1µM* | ? | 1.6 | 50.1µM* | -4.3%
COc1ncc2nc(-c3ccc(F)cc3)c(=O)n(CCC#N)c2n1 | . | . | . | . | . | -19.8%
Cc1ccc(N2CCN(C(=S)c3ccc(-c4ccccc4[N+](=O)[O-])o3)CC2)cc1 | 9.47µM* | 31.6µM* | 10µM* | -3.4 | 14.1µM* | -12.5%
S=C(c1nc2ccccc2[nH]1)N1CCOCC1 | 23.8µM* | -53.5% | 9.6% | -20.8 | ? | -9.6%
O=[N+]([O-])c1ccc(NNC(=S)Nc2ccccc2)cc1 | ? | 50.1µM* | 50.1µM* | ? | 56.2µM* | -9.5%
CCN1C(=O)[C@H]2[C@H]3CN=C(SCc4ccccc4)N3[C@@](CC)(C(=O)OC)[C@H]2C1=O | -10.2% | -34.8% | . | 8.2 | 11.4% | -4.2%
CCn1c(O)c(N=NC(=O)CNc2cccc(C)c2)c2ccccc21 | -1.9% | ? | ? | -1.4 | -7.0% | -13.1%
